Seven compounds from ChEMBL document CHEMBL2218924, “A broad activity screen in support of a chemogenomic map for kinase signalling research and drug discovery” (Biochem J, 2013) can be followed below.

In experiment [1] the target is Homeodomain-interacting protein kinase 3 (Homo sapiens) (UniProt Q9H422). To be noted: at 10 µM.
The target in experiment [2] is T1, Serine/threonine-protein kinase haspin (Homo sapiens) (UniProt Q8TF76).
T1 sequence (whole entry): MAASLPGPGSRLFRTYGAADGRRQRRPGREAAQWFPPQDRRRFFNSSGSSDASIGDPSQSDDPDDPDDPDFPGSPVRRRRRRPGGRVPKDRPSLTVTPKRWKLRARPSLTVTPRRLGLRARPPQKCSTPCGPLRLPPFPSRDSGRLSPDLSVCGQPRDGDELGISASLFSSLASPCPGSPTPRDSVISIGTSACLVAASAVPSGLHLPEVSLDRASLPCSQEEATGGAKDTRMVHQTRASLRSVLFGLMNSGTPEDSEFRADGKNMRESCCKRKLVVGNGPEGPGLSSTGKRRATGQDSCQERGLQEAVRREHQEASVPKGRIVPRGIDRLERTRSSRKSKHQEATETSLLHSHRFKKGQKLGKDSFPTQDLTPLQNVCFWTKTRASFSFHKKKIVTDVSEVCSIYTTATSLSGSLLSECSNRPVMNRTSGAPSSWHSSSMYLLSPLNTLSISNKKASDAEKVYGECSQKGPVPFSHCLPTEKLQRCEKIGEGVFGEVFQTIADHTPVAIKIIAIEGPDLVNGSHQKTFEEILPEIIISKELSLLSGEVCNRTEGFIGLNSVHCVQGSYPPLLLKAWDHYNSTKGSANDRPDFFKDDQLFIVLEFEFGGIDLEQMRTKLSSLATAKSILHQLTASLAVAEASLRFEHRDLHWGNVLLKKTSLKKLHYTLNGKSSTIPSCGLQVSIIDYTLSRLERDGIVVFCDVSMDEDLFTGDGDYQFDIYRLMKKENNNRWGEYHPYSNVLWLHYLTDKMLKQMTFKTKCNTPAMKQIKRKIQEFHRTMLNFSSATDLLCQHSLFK
Particulars: at 1 µM; call rule not given here.

The target in experiment [3] is T1, Serine/threonine-protein kinase haspin (Homo sapiens). Particulars: at 10 µM.
For experiment [4], the target named is Tyrosine-protein kinase HCK (Homo sapiens) (UniProt P08631). Particulars: at 1 µM.
Experiment [5] has the same target. Particulars: at 10 µM.
Experiment [6] addresses Insulin-like growth factor 1 receptor (Homo sapiens) (UniProt P08069). Particulars: at 1 µM.
Experiment [7] addresses T2, Serine/threonine-protein kinase D1 (Homo sapiens) (UniProt Q15139).
T2 sequence (whole entry): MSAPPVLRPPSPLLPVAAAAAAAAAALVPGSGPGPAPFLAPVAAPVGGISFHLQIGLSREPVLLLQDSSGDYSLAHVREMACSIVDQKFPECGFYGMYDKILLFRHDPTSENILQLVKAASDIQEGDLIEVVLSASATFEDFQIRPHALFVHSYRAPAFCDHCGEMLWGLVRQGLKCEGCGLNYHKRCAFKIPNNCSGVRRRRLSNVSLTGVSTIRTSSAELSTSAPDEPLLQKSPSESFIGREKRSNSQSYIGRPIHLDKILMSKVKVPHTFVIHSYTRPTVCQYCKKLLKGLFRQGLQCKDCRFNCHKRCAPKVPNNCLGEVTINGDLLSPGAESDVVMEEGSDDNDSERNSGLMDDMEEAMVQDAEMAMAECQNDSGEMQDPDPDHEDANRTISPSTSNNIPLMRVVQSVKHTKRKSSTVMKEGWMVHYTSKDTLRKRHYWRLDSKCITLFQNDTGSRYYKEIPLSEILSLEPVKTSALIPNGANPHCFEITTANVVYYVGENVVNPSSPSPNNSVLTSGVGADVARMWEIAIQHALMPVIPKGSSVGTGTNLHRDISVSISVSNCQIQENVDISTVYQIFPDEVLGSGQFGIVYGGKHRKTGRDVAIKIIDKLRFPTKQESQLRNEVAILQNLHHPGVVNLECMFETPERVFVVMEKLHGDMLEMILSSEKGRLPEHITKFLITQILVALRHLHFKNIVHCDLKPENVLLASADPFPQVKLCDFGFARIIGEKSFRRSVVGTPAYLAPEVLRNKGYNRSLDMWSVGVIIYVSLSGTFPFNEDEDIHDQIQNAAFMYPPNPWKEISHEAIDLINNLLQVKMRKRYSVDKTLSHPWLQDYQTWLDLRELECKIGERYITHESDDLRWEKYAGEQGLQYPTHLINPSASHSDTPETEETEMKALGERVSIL
To be noted: at 1 µM.

In experiment [8] the target is T2, Serine/threonine-protein kinase D1 (Homo sapiens). Particulars: at 10 µM.
The target of experiment [9] is T3, Serine/threonine-protein kinase D2 (Homo sapiens) (UniProt Q9BZL6).
T3 sequence (whole entry): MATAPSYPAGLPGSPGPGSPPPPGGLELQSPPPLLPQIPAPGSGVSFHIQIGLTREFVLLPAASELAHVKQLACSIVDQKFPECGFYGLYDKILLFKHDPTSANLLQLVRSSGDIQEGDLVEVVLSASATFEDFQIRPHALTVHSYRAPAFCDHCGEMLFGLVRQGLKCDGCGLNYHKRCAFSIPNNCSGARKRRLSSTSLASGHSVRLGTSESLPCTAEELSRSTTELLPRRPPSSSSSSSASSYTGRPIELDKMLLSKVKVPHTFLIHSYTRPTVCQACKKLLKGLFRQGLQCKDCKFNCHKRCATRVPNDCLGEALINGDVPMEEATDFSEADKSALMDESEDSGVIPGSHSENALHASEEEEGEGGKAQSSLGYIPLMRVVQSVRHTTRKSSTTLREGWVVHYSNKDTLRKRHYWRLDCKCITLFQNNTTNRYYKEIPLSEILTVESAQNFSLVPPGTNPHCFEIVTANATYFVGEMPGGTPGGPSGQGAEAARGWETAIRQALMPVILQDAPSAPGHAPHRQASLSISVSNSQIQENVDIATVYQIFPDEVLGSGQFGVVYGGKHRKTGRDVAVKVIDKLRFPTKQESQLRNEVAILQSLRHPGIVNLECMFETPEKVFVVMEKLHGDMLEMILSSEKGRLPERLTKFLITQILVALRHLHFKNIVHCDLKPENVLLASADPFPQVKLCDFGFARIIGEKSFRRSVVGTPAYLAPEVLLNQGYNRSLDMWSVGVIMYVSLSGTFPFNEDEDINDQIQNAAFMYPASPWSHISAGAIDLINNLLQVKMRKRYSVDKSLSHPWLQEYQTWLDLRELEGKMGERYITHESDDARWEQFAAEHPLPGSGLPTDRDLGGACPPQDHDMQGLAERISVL
Particulars: at 10 µM.

Experiment [10] concerns the target Tyrosine-protein kinase HCK (Homo sapiens) (UniProt P08631). To be noted: at 1 µM. This is another data set of the same source.
Experiment [11] shares this target. To be noted: at 10 µM. The source holds these as a separate data set.
The target in experiment [12] is Insulin-like growth factor 1 receptor (Homo sapiens) (UniProt P08069). Particulars: at 10 µM.
For experiment [13], the target named is Protein kinase C theta type (Homo sapiens) (UniProt Q04759). Particulars: at 1 µM.
Experiment [14] shares this target. Particulars: at 10 µM.
Experiment [15] addresses T4, Protein kinase C iota type (Homo sapiens) (UniProt P41743).
T4 sequence (whole entry): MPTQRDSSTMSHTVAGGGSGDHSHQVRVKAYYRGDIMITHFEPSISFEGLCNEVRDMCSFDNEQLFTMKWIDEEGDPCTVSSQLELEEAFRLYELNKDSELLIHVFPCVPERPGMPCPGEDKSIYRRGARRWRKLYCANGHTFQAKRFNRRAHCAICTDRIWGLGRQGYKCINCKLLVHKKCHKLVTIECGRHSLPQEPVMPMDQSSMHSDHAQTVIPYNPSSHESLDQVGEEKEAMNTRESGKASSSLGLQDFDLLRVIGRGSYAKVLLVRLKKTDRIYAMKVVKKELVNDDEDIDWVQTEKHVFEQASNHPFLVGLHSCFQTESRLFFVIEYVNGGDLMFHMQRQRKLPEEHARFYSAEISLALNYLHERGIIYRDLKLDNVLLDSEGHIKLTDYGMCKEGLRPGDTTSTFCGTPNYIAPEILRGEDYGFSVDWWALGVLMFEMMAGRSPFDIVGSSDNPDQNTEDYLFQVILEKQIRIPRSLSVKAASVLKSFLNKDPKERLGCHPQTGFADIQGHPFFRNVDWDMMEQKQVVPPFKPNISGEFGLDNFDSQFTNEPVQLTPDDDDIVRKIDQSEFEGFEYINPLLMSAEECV
Particulars: at 1 µM.

Experiment [16] deals with T4, Protein kinase C iota type (Homo sapiens). To be noted: at 10 µM.
Experiment [17] deals with T3, Serine/threonine-protein kinase D2 (Homo sapiens). Particulars: at 1 µM.
Experiment [18] addresses Protein kinase C eta type (Homo sapiens) (UniProt P24723). Particulars: at 1 µM.
Experiment [19] shares this target. Particulars: at 10 µM.
Experiment [20] concerns the target T5, Protein kinase C zeta type (Homo sapiens) (UniProt Q05513).
T5 sequence (whole entry): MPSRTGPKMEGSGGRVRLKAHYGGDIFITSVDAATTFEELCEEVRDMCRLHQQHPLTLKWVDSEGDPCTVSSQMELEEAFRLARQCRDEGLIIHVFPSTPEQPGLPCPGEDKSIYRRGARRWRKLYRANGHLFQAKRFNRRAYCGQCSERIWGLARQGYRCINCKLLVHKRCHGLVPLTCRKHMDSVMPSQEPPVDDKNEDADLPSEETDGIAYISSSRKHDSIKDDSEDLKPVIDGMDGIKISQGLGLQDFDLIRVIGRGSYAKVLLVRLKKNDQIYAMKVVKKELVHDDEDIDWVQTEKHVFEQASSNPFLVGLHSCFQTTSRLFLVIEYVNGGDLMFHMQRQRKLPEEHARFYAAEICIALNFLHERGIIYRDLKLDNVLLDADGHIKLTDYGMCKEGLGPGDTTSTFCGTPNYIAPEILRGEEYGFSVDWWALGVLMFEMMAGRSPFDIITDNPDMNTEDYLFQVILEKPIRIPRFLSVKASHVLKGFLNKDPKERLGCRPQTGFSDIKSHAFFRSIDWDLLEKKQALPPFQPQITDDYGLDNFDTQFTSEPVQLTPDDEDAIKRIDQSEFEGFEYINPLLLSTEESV
To be noted: at 10 µM.

A word on the residual activity: it is the signal under treatment as a percentage of the control signal.

Structures are written as SMILES.

Sequence of Tyrosine-protein kinase HCK (Homo sapiens) (P08631 2-526 limits assumed): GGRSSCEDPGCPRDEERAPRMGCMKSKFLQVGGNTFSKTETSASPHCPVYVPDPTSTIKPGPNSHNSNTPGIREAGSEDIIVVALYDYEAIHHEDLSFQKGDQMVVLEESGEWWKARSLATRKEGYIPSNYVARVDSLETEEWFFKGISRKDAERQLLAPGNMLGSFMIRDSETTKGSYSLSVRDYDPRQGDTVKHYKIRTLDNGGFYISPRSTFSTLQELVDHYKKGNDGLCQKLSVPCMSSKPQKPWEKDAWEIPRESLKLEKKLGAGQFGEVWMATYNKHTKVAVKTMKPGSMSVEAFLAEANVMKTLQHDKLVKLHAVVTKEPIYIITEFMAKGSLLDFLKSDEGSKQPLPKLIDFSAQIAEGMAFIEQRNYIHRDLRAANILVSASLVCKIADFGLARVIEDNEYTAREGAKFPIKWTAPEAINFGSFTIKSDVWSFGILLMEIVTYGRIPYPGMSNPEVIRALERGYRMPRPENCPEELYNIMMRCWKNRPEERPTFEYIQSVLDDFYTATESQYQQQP
Sequence of Protein kinase C eta type (Homo sapiens) (P24723 whole entry): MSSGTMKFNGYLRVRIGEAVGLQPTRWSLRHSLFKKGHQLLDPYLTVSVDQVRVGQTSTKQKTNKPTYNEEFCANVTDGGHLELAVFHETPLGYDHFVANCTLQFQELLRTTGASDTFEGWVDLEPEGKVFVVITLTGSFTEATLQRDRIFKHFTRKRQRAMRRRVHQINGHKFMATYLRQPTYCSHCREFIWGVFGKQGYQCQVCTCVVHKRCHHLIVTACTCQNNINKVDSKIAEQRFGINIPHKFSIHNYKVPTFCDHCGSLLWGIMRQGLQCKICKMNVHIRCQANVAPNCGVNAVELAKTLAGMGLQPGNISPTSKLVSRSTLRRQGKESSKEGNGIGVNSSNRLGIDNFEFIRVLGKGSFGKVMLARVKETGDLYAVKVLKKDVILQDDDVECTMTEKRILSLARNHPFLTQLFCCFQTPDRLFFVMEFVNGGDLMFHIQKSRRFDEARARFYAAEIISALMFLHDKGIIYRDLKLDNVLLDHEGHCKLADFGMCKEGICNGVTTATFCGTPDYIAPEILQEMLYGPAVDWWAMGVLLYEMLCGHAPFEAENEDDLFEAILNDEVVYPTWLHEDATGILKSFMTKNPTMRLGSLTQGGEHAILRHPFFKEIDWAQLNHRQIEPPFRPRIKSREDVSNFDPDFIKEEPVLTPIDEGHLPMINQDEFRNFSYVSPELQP
Sequence of Insulin-like growth factor 1 receptor (Homo sapiens) (P08069 31-736 limits assumed): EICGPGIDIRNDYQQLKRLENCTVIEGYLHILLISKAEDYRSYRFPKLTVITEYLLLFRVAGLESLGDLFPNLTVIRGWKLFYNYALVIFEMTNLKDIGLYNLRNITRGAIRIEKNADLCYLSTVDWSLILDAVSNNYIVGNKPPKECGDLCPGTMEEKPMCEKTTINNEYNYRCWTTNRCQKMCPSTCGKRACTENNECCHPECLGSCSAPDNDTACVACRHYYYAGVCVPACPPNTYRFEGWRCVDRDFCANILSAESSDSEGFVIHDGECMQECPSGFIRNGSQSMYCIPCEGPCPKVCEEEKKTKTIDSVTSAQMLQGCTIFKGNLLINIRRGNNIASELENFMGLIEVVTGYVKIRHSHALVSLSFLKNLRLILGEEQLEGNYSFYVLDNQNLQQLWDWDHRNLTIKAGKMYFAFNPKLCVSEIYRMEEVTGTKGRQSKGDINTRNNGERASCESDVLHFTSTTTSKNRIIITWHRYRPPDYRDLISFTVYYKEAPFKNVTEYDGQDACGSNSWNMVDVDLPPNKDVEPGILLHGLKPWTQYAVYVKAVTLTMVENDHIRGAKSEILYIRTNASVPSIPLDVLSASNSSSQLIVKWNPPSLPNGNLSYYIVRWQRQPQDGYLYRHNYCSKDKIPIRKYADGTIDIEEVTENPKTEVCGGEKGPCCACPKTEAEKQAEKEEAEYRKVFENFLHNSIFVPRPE
Sequence of Insulin-like growth factor 1 receptor (Homo sapiens) (P08069 741-1367 limits assumed): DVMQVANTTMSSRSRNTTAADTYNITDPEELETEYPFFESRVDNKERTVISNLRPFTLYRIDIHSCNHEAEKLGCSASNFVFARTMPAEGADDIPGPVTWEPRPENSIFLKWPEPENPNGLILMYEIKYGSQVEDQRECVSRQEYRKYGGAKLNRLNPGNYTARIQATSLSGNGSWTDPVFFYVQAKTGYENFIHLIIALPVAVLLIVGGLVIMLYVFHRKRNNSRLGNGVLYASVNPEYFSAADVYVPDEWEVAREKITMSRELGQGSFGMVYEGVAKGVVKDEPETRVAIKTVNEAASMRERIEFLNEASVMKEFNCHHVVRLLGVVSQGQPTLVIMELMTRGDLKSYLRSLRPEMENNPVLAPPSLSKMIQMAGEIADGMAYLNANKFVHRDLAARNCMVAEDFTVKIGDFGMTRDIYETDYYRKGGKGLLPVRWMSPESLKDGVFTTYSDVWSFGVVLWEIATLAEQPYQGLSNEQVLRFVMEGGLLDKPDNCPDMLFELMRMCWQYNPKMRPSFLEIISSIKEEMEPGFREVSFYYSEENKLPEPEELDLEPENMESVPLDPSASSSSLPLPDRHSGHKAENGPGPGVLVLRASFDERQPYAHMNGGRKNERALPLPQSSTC
Sequence of Homeodomain-interacting protein kinase 3 (Homo sapiens) (Q9H422 whole entry, looked up): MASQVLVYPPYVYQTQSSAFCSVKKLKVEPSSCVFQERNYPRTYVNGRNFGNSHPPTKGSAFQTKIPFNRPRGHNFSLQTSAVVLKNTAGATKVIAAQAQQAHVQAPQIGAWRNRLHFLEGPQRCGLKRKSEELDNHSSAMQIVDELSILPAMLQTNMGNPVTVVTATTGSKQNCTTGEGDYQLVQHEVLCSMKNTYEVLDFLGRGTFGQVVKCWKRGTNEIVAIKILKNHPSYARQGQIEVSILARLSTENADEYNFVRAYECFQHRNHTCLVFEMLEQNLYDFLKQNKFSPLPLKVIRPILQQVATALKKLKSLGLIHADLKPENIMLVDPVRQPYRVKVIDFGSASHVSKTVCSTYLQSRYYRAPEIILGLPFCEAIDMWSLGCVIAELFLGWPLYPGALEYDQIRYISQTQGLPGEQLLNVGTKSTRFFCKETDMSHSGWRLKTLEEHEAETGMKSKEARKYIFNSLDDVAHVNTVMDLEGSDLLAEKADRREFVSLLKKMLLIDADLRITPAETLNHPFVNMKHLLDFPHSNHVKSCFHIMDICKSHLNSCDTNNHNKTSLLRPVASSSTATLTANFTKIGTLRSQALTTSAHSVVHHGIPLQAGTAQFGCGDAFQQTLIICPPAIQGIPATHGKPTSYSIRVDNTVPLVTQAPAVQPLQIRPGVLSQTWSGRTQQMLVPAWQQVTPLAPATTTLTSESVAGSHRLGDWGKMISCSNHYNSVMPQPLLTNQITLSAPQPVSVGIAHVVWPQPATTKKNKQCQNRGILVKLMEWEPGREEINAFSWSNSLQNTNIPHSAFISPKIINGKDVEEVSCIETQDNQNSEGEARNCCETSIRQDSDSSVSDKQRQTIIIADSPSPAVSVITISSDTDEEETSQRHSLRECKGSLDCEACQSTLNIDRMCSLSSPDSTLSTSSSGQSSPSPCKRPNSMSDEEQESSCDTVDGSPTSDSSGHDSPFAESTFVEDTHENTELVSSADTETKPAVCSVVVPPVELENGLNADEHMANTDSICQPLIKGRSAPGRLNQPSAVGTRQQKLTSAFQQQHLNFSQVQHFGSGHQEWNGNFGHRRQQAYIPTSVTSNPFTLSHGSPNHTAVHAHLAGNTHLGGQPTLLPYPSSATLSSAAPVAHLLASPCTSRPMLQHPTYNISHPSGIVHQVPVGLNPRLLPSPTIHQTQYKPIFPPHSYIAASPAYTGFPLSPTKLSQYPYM
Sequence of Protein kinase C theta type (Homo sapiens) (Q04759 whole entry, looked up): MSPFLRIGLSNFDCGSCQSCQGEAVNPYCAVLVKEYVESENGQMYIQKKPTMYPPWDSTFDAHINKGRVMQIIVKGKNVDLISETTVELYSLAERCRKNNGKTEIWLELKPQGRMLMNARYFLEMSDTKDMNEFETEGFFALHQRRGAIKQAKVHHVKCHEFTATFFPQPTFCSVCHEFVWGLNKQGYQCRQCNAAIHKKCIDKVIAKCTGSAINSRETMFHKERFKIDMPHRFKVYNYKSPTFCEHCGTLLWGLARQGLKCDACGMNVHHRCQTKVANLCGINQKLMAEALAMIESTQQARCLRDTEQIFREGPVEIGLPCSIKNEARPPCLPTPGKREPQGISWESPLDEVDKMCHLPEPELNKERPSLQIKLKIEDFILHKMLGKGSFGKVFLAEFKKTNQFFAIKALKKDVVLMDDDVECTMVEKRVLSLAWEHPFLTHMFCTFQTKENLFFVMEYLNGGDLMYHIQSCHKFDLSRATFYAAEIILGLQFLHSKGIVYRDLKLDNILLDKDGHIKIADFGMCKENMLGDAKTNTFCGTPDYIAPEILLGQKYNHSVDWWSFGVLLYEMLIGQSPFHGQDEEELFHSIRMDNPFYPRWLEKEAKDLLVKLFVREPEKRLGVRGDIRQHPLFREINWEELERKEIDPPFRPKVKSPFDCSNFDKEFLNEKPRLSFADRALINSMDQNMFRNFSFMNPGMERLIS

In the case of `CCN1/C(=C/C(C)=O)Sc2ccc(OC)cc21`, the residual activity in experiment [1] was determined as 75%; in experiment [2], 17%; in experiment [3], 4%; in experiment [4], 76%; in [5] it was 71%; in experiment [6] it was 70%. Further, the residual activity in experiment [7] came out at 59%; in [8] it was 18%; in [9], 70%.
Regarding `CN(C)S(=O)(=O)c1ccc2c(c1)/C(=C/c1cc3c([nH]1)CCCC3)C(=O)N2`, the residual activity in [1] is 86%; in [2], 127%; in experiment [4], 10%; in [5] it was 10%; in experiment [10], 73%; in [11], 74%. In addition, the residual activity in experiment [12] was 134%; in experiment [13], 93%; in experiment [14], 72%; in experiment [15] it was 99% (inactive); in experiment [16], 114%; in experiment [7], 91%.
In the case of `O=C(CCCc1ccc(-c2ccccc2F)cc1)Nc1ccc(O)cc1`, the residual activity stood at 98% in [1]; 98% in experiment [3]; 96% in experiment [4]; 62% in experiment [5]; 106% in experiment [10]; 89% in experiment [11]. Besides, the residual activity in experiment [6] was 104%; in experiment [12], 100%; in [13] it was 100%; in [14] it was 105%; in [17], 110%; in experiment [9], 98%.
Consider `COc1cc2nccc(Oc3ccc(NC(=S)NC(=O)c4ccccc4C)cc3)c2cc1OC`, for which the residual activity in experiment [1] came to 101%; in experiment [2] it was 80%; in [3], 35%; in [4] it was 7%; in experiment [5], 1%; in experiment [10], 11%. Also, the residual activity in [11] came out at 3%; in experiment [6], 120%; in experiment [12], 148%; in experiment [18] it was 98%; in [19], 71%; in experiment [13] it was 89%. The residual activity is 97% in [14]; 88% (inactive) in experiment [15]; 82% in [16]; 87% in experiment [7]; 89% in [8].
Regarding `O=c1cc(N2CCNCC2)oc2c(-c3ccccc3)cccc12`, the residual activity in experiment [1] amounted to 99%; in experiment [2] it was 83%; in experiment [3], 38%; in experiment [4], 79%; in [5], 66%; in experiment [11], 95%. Further, the residual activity is 149% in experiment [12]; 99% in experiment [18]; 82% in [19]; 102% in [13]; 94% in experiment [14]; 93% (inactive) in experiment [15]. Moreover, the residual activity was 71% in [16], 96% in experiment [7], 90% in experiment [8] and 102% in [17].
Take `Oc1cccc(-c2nc(N3CCOCC3)c3oc4ncccc4c3n2)c1`: the residual activity was determined as 59% in experiment [1]; 76% in experiment [2]; 32% in [3]; 68% in experiment [5]; 131% in experiment [6]; 84% in [13]. Further, the residual activity in experiment [14] was 86%; in [15] it was 89% (inactive); in [7], 97%; in [8], 89%.
Turning to `NC(=O)Nc1sc(-c2ccc(F)cc2)cc1C(N)=O`, the residual activity amounted to 90% in [1]; 63% in [2]; 51% in experiment [3]; 24% in experiment [4]; 6% in experiment [5]; 37% in experiment [10]. Further, the residual activity in [11] stood at 7%; in experiment [6] it was 82%; in [12], 32%; in experiment [20], 100%; in experiment [18], 74%; in [19], 60%. The residual activity in experiment [13] is 83%; in experiment [14], 50%; in [15], 109% (inactive); in experiment [16], 107%; in experiment [7], 58%; in experiment [8], 29%. Moreover, the residual activity in experiment [17] amounted to 100%; in experiment [9], 64%.
